Records with an inconclusive call do not appear. Where a call stands in place of a potency, no number is given. Active and inactive are the calls of the source. Calls follow the shape of the full dose curve.
Biological target: Tyrosine-protein kinase ABL1 (Homo sapiens) (UniProt P00519)
Assay: ABL1 kinase (ABL1-N-HiBiT) SDR gain of signal screen - plus ATP
Settings: purified ABL1-N-HiBiT enzyme, HiBiT luminescence with 50 uM ATP, 30 min; series mostly up to 57.5 µM
In short: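 Structural-dynamics readout: compound binding alters HiBiT complementation signal of 10 nM ABL1-N-HiBiT in buffer containing 50 uM ATP. After 30 min RT compound exposure, HiBiT detection reagent added 10 min before luminescence imaging; imatinib as positive control.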

Tyrosine-protein kinase ABL1 (Homo sapiens), sequence (P00519 whole entry, looked up): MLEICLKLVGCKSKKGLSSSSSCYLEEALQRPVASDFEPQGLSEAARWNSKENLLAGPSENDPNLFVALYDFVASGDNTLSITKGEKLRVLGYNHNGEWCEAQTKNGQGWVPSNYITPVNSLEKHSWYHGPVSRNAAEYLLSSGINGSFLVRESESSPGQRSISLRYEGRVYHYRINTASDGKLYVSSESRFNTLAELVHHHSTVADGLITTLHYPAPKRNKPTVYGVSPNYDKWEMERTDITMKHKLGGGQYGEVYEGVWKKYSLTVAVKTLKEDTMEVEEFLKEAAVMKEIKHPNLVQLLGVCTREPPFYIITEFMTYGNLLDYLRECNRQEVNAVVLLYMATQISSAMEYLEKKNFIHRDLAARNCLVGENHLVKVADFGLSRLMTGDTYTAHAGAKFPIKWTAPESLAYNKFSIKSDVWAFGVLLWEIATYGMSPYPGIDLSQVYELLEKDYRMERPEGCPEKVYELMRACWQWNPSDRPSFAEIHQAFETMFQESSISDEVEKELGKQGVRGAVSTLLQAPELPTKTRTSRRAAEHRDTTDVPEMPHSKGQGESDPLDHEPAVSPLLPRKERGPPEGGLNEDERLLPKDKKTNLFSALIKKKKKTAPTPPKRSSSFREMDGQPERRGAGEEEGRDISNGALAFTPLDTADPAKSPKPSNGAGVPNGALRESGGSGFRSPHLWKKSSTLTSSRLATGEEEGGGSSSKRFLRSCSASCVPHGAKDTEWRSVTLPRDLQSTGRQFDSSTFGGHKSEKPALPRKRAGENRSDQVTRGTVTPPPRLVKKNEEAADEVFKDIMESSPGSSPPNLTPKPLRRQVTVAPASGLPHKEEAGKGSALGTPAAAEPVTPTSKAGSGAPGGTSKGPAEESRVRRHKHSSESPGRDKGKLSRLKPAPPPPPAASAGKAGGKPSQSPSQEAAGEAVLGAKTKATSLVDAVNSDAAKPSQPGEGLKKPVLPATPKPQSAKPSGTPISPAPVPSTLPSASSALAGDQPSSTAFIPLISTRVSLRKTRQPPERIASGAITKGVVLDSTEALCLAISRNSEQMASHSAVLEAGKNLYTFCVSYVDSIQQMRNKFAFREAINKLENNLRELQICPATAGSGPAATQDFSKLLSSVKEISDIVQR

Structure (SMILES)	Potency
O=C(NOCC(O)CO)c1cc(Br)c(F)c(F)c1Nc1ccc(I)cc1F (stereo unspecified)	inactive
Oc1ccc(-c2ccc(-c3cc(Nc4cccc(CNC5CC5)c4)n[nH]3)cc2)c(O)c1	inactive
Cc1[nH]c2ccccc2c1C1=C(NCCc2ccc(F)cc2)C(=O)N(C)C1=O	inactive
CCN1CCN(Cc2ccc(NC(=O)c3ccc(C)c(NC(=O)c4cncc(-c5cccs5)c4)c3)cc2C(F)(F)F)CC1	inactive
Cc1[nH]c(/C=C2\C(=O)Nc3ccc(S(=O)(=O)Cc4c(Cl)cccc4Cl)cc32)c(C)c1C(=O)N1CCC[C@@H]1CN1CCCC1	inactive
Cc1nc2ccc(-n3ncc(C(=O)c4cc5ccccc5[nH]4)c3N)cc2[nH]1	inactive

— PubChem BioAssay AID1963316 (National Center for Advancing Translational Sciences (NCATS), 2024)
